Compound activity: PubChem, National Center for Advancing Translational Sciences (NCATS)
FMDV antiviral – High Throughput Screening for Foot and Mouth Disease Virus Antivirals; FMDV antiviral cell-based qHTS; Potency, µM (doses to about 57.9 µM), for inactives: top-dose activity change, negative = inhibition, actives largely listed as inhibitors; actives 1.2% (n = 410,000); AID 1159524, 2015; calls by dose curve; tested in HEK293T cells; further: read-out not given here; potency means the concentration at half of the fitted maximal effect; nearly all actives have a fitted effect of over 45% in size
HCMV antiviral – qHTS Assay for inhibitors of the human cytomegalovirus (HCMV); activity change, negative = inhibition, % at 57.5 µM; AID 1259415, 2018; actives 4.5% (n = 410,000); HFF cells, HCMV-luciferase reporter, 72 h; active compounds read low; in the data active means activity change below about -60%; inconclusive means no clear call, values can overlap the other calls; inactive means above about -39%
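After 16 h attachment at 37C, HFF cells received test compound and HCMV-luciferase (1 PFU/cell); reporter luminescence read 72 h later, data normalized against buffer-only and known inhibitor Salinomycin.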
AmpC detergent – qHTS Inhibitors of AmpC Beta-Lactamase (assay with detergent) | Potency, µM (titrated, usually from 114 µM), for the others: top-dose activity change, negative = inhibition, actives largely listed as inhibitors | actives 0.041% (n = 370,000) | AmpC hydrolysis of nitrocefin, absorbance 480 nm, 0.01% Triton | P00811 | AID 485294, 2010;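 further: potency means the concentration at half of the fitted maximal effect; 0% = no-compound wells and -100% = no-enzyme wells; nearly all actives have a fitted effect of over 25% in size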
Target sequence (P00811 whole entry, looked up): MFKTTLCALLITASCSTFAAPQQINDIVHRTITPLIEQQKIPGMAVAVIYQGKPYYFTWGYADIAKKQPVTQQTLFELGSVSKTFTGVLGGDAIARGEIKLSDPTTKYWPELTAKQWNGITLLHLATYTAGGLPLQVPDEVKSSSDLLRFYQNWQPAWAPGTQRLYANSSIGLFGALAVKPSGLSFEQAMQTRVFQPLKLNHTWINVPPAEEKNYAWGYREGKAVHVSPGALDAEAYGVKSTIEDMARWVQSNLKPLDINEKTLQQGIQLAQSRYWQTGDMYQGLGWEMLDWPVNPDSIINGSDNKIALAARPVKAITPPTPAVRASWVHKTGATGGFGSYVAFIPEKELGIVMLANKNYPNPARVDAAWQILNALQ
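20 mM phosphate pH 7.0 + 0.01% (detergent screen) or 0.0001% Triton X-100; 5.3 nM AmpC reagent; cpd preinc 15 min RT; nitrocefin (800 uM stock) to start; A480 q20 s × 4 min; Activity was normalised to no-enzyme and no-compound control wells.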
HCV inh – qHTS Assay for Inhibitors of Hepatitis C Virus (HCV). Potency, µM (doses to about 41.8 µM), for inactives: at the top dose activity change, negative = inhibition, usual class: inhibitors. AID 651820, 2012. actives 3.4% (n = 340,000). Huh7.5.1 HCVcc-Cre infection, luciferase reporter, 44 h; further: potency means the concentration at half of the fitted maximal effect
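Whole-lifecycle infectious HCVcc-Cre system; cells 1,000/well, compound then virus (~0.5 moi) added 4 h after plating, 44 h culture. Luciferase read 15 sec following 15 min substrate incubation, room temp.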
AmpC no deterg – qHTS Inhibitors of AmpC Beta-Lactamase (assay without detergent) | P00811 | AmpC nitrocefin hydrolysis, absorbance 480 nm, 0.0001% Triton | Potency, µM (series often up to 57.1 µM), for inactives: at the top dose activity change, negative = inhibition, usual class: inhibitors | actives 0.52% (n = 330,000) | AID 485341, 2010;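 further: potency means the concentration at half of the fitted maximal effect; plate controls were no compound for no effect and no enzyme for full effect; nearly all actives have a fitted effect of over 20% in size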
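AmpC (5.3 nM in the dispensed reagent) in 20 mM phosphate pH 7.0 with 0.01% (detergent screen) or 0.0001% Triton X-100 was preincubated with compounds for 15 min at room temperature. Nitrocefin was then added from an 800 uM solution, and hydrolysis was followed at 480 nm.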
Active calls of the source: *; ? = inconclusive; . = no result given; + = active, no number; ! = a repeat was not active. Most compounds without a hit are left out; they make up all but 7.3% or so of the library. Unless noted, the call rests on the fitted dose curve; in most records, active means well fitted curve in the direction sought with a large enough effect; inconclusive means small, poorly fitted or top-dose-only effect, or another doubt; inactive means no such curve, though single readings can be large; an effect the other way counts as inactive or inconclusive. Unless noted, on the % scale 0 is the no-effect control and ±100 the full control effect.

SMILES | FMDV antiviral | HCMV antiviral | AmpC detergent | HCV inh | AmpC no deterg
Cc1ccc(-c2nnc(Nc3ccc(OC(F)(F)Cl)cc3)c3ccccc23)cc1S(=O)(=O)NC(C)(C)CO | 14% | -95* | -4% | . | .
Cc1cccc(-n2nc(C)c(C(=O)N3CCN(c4ccccc4)CC3)c2-n2cccc2)c1 | ? | + | -6% | . | .
Cc1ncc2c(c1CNC(=O)/C=C/c1cccs1)CCN(C(=O)c1noc3c1CCCC3)C2 | -2% | . | . | . | .
CCn1c(-c2ccccc2Cl)nn(CC(=O)Nc2ccc(OC)cc2)c1=S | 8% | -20 | -7% | -30% | 1%
N#CC[n+]1cc(-c2ccc(Cl)cc2)n2c1CCC2 | 10% | 20 | ? | 6% | -12%
CCCC(=O)N1CCCC1(C)C(=O)Nc1ccc(OC(F)F)cc1 (stereo not drawn) | -13% | 14 | . | . | .
Cc1ccc(S(=O)(=O)NCC(=O)N(c2ccccc2)C(C(=O)NCc2ccccc2)c2ccco2)cc1 (stereo not drawn) | 0% | -86* | -1% | 3% | -7%
Cc1ccc([C@H]2N[C@]3(CCCN(Cc4cccn4C)C3=O)[C@H]3C(=O)N(Cc4ccccc4)C(=O)[C@@H]23)cc1 | -21% | 17 | . | . | .
C[C@H](CO)N1C[C@H](C)[C@H](CN(C)C(=O)C2CCCCC2)OCc2cnnn2CCCC1=O | . | -9 | . | . | .
Cc1ccc(NCC(=O)N/N=C\c2ccc[nH]2)cc1 | 21% | -29 | 8% | 14µM* | -25%
C[CH2][Hg][S]c1ccccc1C(=O)O | 28µM* | -95* | . | -62% | .
COc1ccc(CNC(=O)c2[nH]c(C(F)(F)F)nc2-c2ccccc2)cc1OC | -10% | -2 | . | . | .
COc1ccc(/C=C2/C(=O)N(Cc3ccco3)C(=O)N(C(C)C)C2=O)cc1 | 11% | -12 | -7% | 9% | -28%
CCc1ccc2nc(N(CCCN(C)C)C(=O)c3ccc(S(=O)(=O)N4CCCc5ccccc54)cc3)sc2c1 | ? | -89* | 4% | ? | 175%
O=C(CSc1nc2ccccc2c(=O)n1-c1ccc(F)cc1)Nc1ccc2c(c1)CCC2 | 0% | -68* | -1% | ? | ?
CCc1ccccc1NC(=O)c1c(NC(=O)c2ccccc2)sc2c1CCCC2 | -19% | -9 | 15% | . | .
CCOc1cccc2sc(N(CCCN(C)C)C(=O)c3ccc(C(=O)c4ccccc4)cc3)nc12 | -11% | -77* | -1% | ? | 147%
Cc1ccc2nc3c(cc(C(=O)NCc4ccco4)c(=N)n3Cc3ccco3)c(=O)n2c1 | 4% | -61* | 1% | 4.5µM* | -19%
Cc1ccc(N2C(=O)CC(NNc3nc4ccccc4s3)C2=O)cc1C (stereo not drawn) | -19% | -79* | -21% | 29% | -27%
Cc1ccc(S(=O)(=O)N2CCCC2)cc1[N+](=O)[O-] | -11% | -7 | -15% | 36% | -26%
CCn1c(NCc2cc(Cl)ccc2O)nc2ccccc21 | -24% | 0 | -2% | 32µM* | -56%
CN(C)c1ncnc2c1ncn2C1OC(CO)C(O)C1O (stereo not drawn) | -18% | 2 | -2% | 4.5µM* | 143%
CCCCCCSc1cccc(-c2nc3ccccn3c2NCc2ccccc2)c1 | 25µM* | -65*! | . | -22% | -7%
COC(=O)[C@@H](CC(C)C)N(Cc1ccccc1)S(=O)(=O)N(Cc1ccccc1)[C@@H](CC(C)C)C(=O)OC | ? | ? | . | 26% | -10%
Cc1ccc(Cl)cc1NC1=C/C(=N\S(=O)(=O)c2cccs2)c2ccccc2C1=O | 14µM* | -99* | -2% | 10µM* | -40%
SMILES | FMDV antiviral | HCMV antiviral | AmpC detergent | HCV inh | AmpC no deterg
C[C@H]1[C@@H](NC(=O)NCc2ccccc2)CC[C@@]23CCCN2C(=O)CCC[C@@H]13 | . | -38 | . | . | .
OC(CNCCc1ccccc1)COc1ccc(OCC(O)CNCCc2ccccc2)cc1 (stereo not drawn) | -25% | -77* | -5% | ? | 22%
Cc1ccc(-n2c(C)cc(/C=N/NC(N)=S)c2C)cc1 | -9% | -15 | -10% | ? | -46%
COc1cccc(C(=O)N2CCCC(c3nc(SCCN4CCOCC4)ncc3C)C2)c1 (stereo not drawn) | -24% | . | . | . | .
COc1ccc(N2CCN(c3nc(NCCc4ccc(OC)c(OC)c4)nc(OC)n3)CC2)cc1 | 25µM* | -90* | 5% | 11µM* | .
Cc1cccc(N2C(=O)c3cccc4c(N)ccc(c34)C2=O)c1 | -1% | ? | 4% | 10µM* | -54%
CCc1ccc2nc(N3CCC(C(=O)N4CCC5(CC4)OCCO5)CC3)sc2c1 | -11% | ? | ? | 11µM* | 238%
CC(C)(C)c1cnnn1-c1cccc([N+](=O)[O-])c1 | -5% | -66* | 5% | 9% | -10%
Cc1ccc(Cl)cc1NC(=O)Nc1nnc(N2CCCC(C)C2)s1 (stereo not drawn) | -5% | 13 | 14% | . | .
COc1ccc(C[C@H](N)C(=O)N[C@H]2[C@@H](O)[C@H](n3cnc4c(N(C)C)ncnc43)O[C@@H]2CO)cc1 | ? | -98* | -8% | 0.32µM* | -11%
Cc1cc(Cl)c(S(=O)(=O)Nc2ccc3c(c2)OCCO3)cc1OCC(=O)NC1CCCCC1 | ? | -70* | ? | -19% | -41%
CSCCC(NC(=O)c1ccccc1Cl)C(=O)NCC(c1ccco1)N1CCCCC1 (stereo not drawn) | 0% | -34 | 0% | -4% | -7%
COc1ccc(/C=C/c2cc[n+](C(=O)Cc3ccccc3)cc2)cc1 | ? | -108* | ? | -25% | 15%
Cc1cc2c(cc1C)NC(c1cccc(Br)c1)=C(N(Cc1ccccc1)C(=O)C(=O)c1ccccc1)C(=O)N2 | . | -6 | . | . | .
CCN(CC)C(=O)C1CCCN(C/C(C)=C/c2ccccc2)C1 (stereo not drawn) | 7% | -24 | -8% | 19% | 15%
COc1ccccc1-n1c2nc3ccccc3nc2c2c(=O)n(-c3cc(C)cc(C)c3)cnc21 | ? | -69* | 7% | ? | 1%
O=C(CSc1nc2ccccc2c(=O)n1-c1ccccc1F)Nc1ccc2c(c1)CCC2 | -9% | -67* | -7% | ? | -27%
CCOC(=O)N1CCc2c(sc(NCc3cc(OC)c(OC)cc3OC)c2C(=O)Nc2ccc(OCC)cc2)C1 | -4% | 2 | -3% | . | .
CC(C)c1ccc(NC(=O)C2Cc3c(-c4cccc(C(N)=O)c4)ccnc3O2)cc1 (stereo not drawn) | -13% | 11 | . | . | .
CCOc1ccc2nc(N3CCC(C(=O)N4CCN(c5ncccn5)CC4)CC3)sc2c1 | ? | 20 | -2% | -11% | 13%
